Data from the supplement of paper PMC8371130.
Counter-ions that a name gives are not always drawn.

Tested on: HL-1
Assay: relative cell viability (CellTiter-Glo) vs DMSO control (% of DMSO control); higher = more viable cells
In short: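 Compounds at 40, 200, 1000 or 5000 nM in 0.01% DMSO were added to HL-1 mouse atrial cardiomyocytes plated at 1000 cells per well in 384-well plates. The next day, cells were exposed to 1% O2 for 48 h and then reoxygenated for 24 h, or left in normoxia for the same time. Viability was read with CellTiter-Glo luminescence and normalised to vehicle-treated controls.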

[1] = oxygen condition: hypoxia 48 h (1% O2) + reoxygenation 24 h, 40 nM
[2] = oxygen condition: hypoxia 48 h (1% O2) + reoxygenation 24 h, 200 nM
[3] = oxygen condition: hypoxia 48 h (1% O2) + reoxygenation 24 h, 1000 nM
[4] = oxygen condition: hypoxia 48 h (1% O2) + reoxygenation 24 h, 5000 nM
[5] = oxygen condition: normoxia 72 h, 40 nM
[6] = oxygen condition: normoxia 72 h, 200 nM
[7] = oxygen condition: normoxia 72 h, 1000 nM
[8] = oxygen condition: normoxia 72 h, 5000 nM

Row | Compound | relative cell viability [1] | relative cell viability [2] | relative cell viability [3] | relative cell viability [4] | relative cell viability [5] | relative cell viability [6] | relative cell viability [7] | relative cell viability [8]
1 | NC(=O)N1c2ccccc2C=Cc2ccccc21 [Carbamazepine] | 97.1 | 103 | 105 | 106 | 103 | 103 | 95.1 | 109
2 | O=C[C@H](O)[C@@H](O)[C@H](O)CO [Xylose] | 106 | 102 | 103 | 111 | 107 | 105 | 112 | 111
3 | Cn1nnc2c(C(N)=O)ncn2c1=O [Methazolastone] | 102 | 106 | 111 | 106 | 114 | 106 | 107 | 112
4 | O=C1N=C(O)NC1(c1ccccc1)c1ccccc1 [Phenytoin sodium] | 96.1 | 96.2 | 95.6 | 111 | 94.5 | 101 | 101 | 107
5 | NC12CC3CC(CC(C3)C1)C2 [Amantadine hydrochloride] | 107 | 110 | 93.3 | 32.7 | 102 | 101 | 101 | 84.9
6 | CC1(C)S[C@@H]2[C@H](NC(=O)[C@H](N)c3ccc(O)cc3)C(=O)N2[C@H]1C(=O)O [Amoxicillin] | 104 | 103 | 111 | 114 | 104 | 100 | 106 | 108
7 | CC[C@H](C)C(=O)O[C@H]1C[C@H](O)C=C2C=C[C@H](C)[C@H](CC[C@@H](O)C[C@@H](O)CC(=O)O)[C@H]21 [Pravastatin sodium] | 99.1 | 94.4 | 84.7 | 19.8 | 96.8 | 95.9 | 70.7 | 6.81
8 | NCCc1c[nH]cn1 [Histamine Phosphate] | 99.7 | 101 | 96.7 | 108 | 98.8 | 101 | 97.7 | 109
9 | C#C[C@]1(O)CC[C@H]2[C@@H]3CCc4cc(O)ccc4[C@H]3CC[C@@]21C [Ethinyl Estradiol] | 104 | 104 | 105 | 107 | 107 | 105 | 108 | 110
10 | NC(N)=Nc1nc(CSCC/C(N)=N/S(N)(=O)=O)cs1 [Famotidine] | 103 | 101 | 114 | 120 | 107 | 101 | 97.9 | 108
11 | CCCCC(=O)O[C@H]1CC[C@H]2[C@@H]3CCc4cc(O)ccc4[C@H]3CC[C@]12C [Estradiol valerate] | 100 | 103 | 108 | 108 | 98.8 | 103 | 102 | 118
12 | O=C1[C@@H]2[C@H]3CC[C@H](C3)[C@@H]2C(=O)N1C[C@@H]1CCCC[C@H]1CN1CCN(c2nsc3ccccc23)CC1 [Lurasidone HCl] | 96.8 | 101 | 100 | 99.9 | 101 | 104 | 102 | 102
13 | OC(CCN1CCCC1)(c1ccccc1)C1CCCCC1 (stereo not drawn) [Procyclidine HCl] | 93.1 | 89.9 | 85.4 | 29.9 | 101 | 97.7 | 82.5 | 30.6
14 | Cc1cccc(N(C)C(=S)Oc2ccc3ccccc3c2)c1 [Tolnaftate] | 91.4 | 102 | 100 | 105 | 102 | 101 | 105 | 103
15 | C[C@H](CCC(=O)O)[C@H]1CC[C@H]2[C@@H]3CC[C@@H]4C[C@H](O)CC[C@]4(C)[C@H]3CC[C@]12C [Lithocholic acid] | 108 | 108 | 108 | 113 | 102 | 113 | 105 | 108
16 | COc1ccc2[nH]c([S@@+]([O-])Cc3ncc(C)c(OC)c3C)nc2c1 [Esomeprazole sodium] | 94 | 93.2 | 106 | 106 | 94.1 | 96 | 100 | 114
17 | CS(=O)(=O)Nc1ccc([N+](=O)[O-])cc1Oc1ccccc1 [Nimesulide] | 105 | 105 | 109 | 103 | 108 | 105 | 102 | 104
18 | CCC[C@@H]1C[C@@H](C(=O)N[C@@H]([C@H]2O[C@H](SC)[C@H](O)[C@@H](O)[C@H]2O)[C@H](C)Cl)N(C)C1 [Clindamycin hydrochloride] | 98.5 | 93.8 | 91.3 | 102 | 102 | 98 | 100 | 86.2
19 | OC(CNCC(O)C1CCc2cc(F)ccc2O1)C1CCc2cc(F)ccc2O1 (stereo not drawn) [Nebivolol] | 106 | 109 | 106 | 112 | 103 | 107 | 112 | 115
20 | COC(=O)C1=C(C)NC(C)=C(C(=O)OC2CCCN(Cc3ccccc3)C2)C1c1cccc([N+](=O)[O-])c1 (stereo not drawn) [Benidipine hydrochloride] | 104 | 113 | 109 | 25 | 114 | 109 | 102 | 24
21 | CCCNC(C)C(=O)Nc1c(C)csc1C(=O)OC (stereo not drawn) [Articaine HCl] | 105 | 103 | 57.4 | 105 | 103 | 101 | 103 | 107
